# Data reported in PMC11006913.
# Assays:
# Test in all cases: PBM; 200 nM protein, PBS
# Settings in all cases: dsDNA, one strand shown
# [1] = target: HOXD13 (Homo sapiens, UniProt P35453 263-343, T313R)
# [2] = target: HOXD13 (Homo sapiens, UniProt P35453 263-343)
# [3] = target: VAX1 (Homo sapiens, UniProt Q5SQQ9 86-172)
# [4] = target: HOXD13 (Homo sapiens, UniProt P35453 263-343, T313A)
# [5] = target: VAX1 (Homo sapiens, UniProt Q5SQQ9 86-172, T142I)
# [6] = target: VAX1 (Homo sapiens, UniProt Q5SQQ9 86-172, K157R)
# Sequence of VAX1 (Homo sapiens, UniProt Q5SQQ9 86-172, K157R) (Q5SQQ9 86-172 K157R): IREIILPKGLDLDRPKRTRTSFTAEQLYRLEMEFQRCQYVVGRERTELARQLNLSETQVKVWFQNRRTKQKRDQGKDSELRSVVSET
# Sequence of HOXD13 (Homo sapiens, UniProt P35453 263-343, T313R) (P35453 263-343 T313R): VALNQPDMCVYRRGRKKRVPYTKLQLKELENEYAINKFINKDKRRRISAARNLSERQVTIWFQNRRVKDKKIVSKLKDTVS
# Sequence of HOXD13 (Homo sapiens, UniProt P35453 263-343) (P35453 263-343): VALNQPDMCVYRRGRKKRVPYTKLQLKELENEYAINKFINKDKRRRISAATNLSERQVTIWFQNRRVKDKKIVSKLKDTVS
# Sequence of HOXD13 (Homo sapiens, UniProt P35453 263-343, T313A) (P35453 263-343 T313A): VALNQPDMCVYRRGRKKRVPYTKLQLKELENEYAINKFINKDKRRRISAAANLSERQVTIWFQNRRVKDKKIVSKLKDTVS
# Sequence of VAX1 (Homo sapiens, UniProt Q5SQQ9 86-172) (Q5SQQ9 86-172): as the sequence (Q5SQQ9 86-172 K157R) above, with R72K counted along it
# Sequence of VAX1 (Homo sapiens, UniProt Q5SQQ9 86-172, T142I) (Q5SQQ9 86-172 T142I): as the sequence (Q5SQQ9 86-172 K157R) above, with T57I, R72K counted along it
Sequence,binding signal [1],binding signal [2],binding signal [3],binding signal [4],binding signal [5],binding signal [6]
CCCTGACC,"9.5 upbm affinity estimate (log intensity, higher = more binding, comparable within an allelic series)","9.5 upbm affinity estimate (log intensity, higher = more binding, comparable within an allelic series)","7.22 upbm affinity estimate (log intensity, higher = more binding, comparable within an allelic series)","9.64 upbm affinity estimate (log intensity, higher = more binding, comparable within an allelic series)","7.35 upbm affinity estimate (log intensity, higher = more binding, comparable within an allelic series)","7.27 upbm affinity estimate (log intensity, higher = more binding, comparable within an allelic series)"
CCGCGCTC,"9.52 upbm affinity estimate (log intensity, higher = more binding, comparable within an allelic series)","9.5 upbm affinity estimate (log intensity, higher = more binding, comparable within an allelic series)",–,"9.47 upbm affinity estimate (log intensity, higher = more binding, comparable within an allelic series)",–,–
GAAGGCCC,"9.62 upbm affinity estimate (log intensity, higher = more binding, comparable within an allelic series)","9.68 upbm affinity estimate (log intensity, higher = more binding, comparable within an allelic series)",–,"9.79 upbm affinity estimate (log intensity, higher = more binding, comparable within an allelic series)",–,–
GGAGCAAC,"9.51 upbm affinity estimate (log intensity, higher = more binding, comparable within an allelic series)","9.53 upbm affinity estimate (log intensity, higher = more binding, comparable within an allelic series)",–,"9.56 upbm affinity estimate (log intensity, higher = more binding, comparable within an allelic series)",–,–
ATAGCAAT,"10.2 upbm affinity estimate (log intensity, higher = more binding, comparable within an allelic series)","10.7 upbm affinity estimate (log intensity, higher = more binding, comparable within an allelic series)",–,–,–,–
ATTACGAG,"10.5 upbm affinity estimate (log intensity, higher = more binding, comparable within an allelic series)","11.7 upbm affinity estimate (log intensity, higher = more binding, comparable within an allelic series)",–,"11.4 upbm affinity estimate (log intensity, higher = more binding, comparable within an allelic series)",–,–
AGGAGGGG,"9.43 upbm affinity estimate (log intensity, higher = more binding, comparable within an allelic series)","9.61 upbm affinity estimate (log intensity, higher = more binding, comparable within an allelic series)",–,"9.63 upbm affinity estimate (log intensity, higher = more binding, comparable within an allelic series)",–,–
GCTCGTAA,"10.6 upbm affinity estimate (log intensity, higher = more binding, comparable within an allelic series)","11.9 upbm affinity estimate (log intensity, higher = more binding, comparable within an allelic series)",–,"11.7 upbm affinity estimate (log intensity, higher = more binding, comparable within an allelic series)",–,–
TCACTAAA,"10.1 upbm affinity estimate (log intensity, higher = more binding, comparable within an allelic series)","10.6 upbm affinity estimate (log intensity, higher = more binding, comparable within an allelic series)",–,–,–,–
AAGGGGGG,"9 upbm affinity estimate (log intensity, higher = more binding, comparable within an allelic series)","9.33 upbm affinity estimate (log intensity, higher = more binding, comparable within an allelic series)",–,"9.26 upbm affinity estimate (log intensity, higher = more binding, comparable within an allelic series)",–,–
CCTACCCC,"9.51 upbm affinity estimate (log intensity, higher = more binding, comparable within an allelic series)","9.51 upbm affinity estimate (log intensity, higher = more binding, comparable within an allelic series)",–,"9.59 upbm affinity estimate (log intensity, higher = more binding, comparable within an allelic series)",–,–
CGCGATGC,"9.5 upbm affinity estimate (log intensity, higher = more binding, comparable within an allelic series)","9.5 upbm affinity estimate (log intensity, higher = more binding, comparable within an allelic series)",–,"9.65 upbm affinity estimate (log intensity, higher = more binding, comparable within an allelic series)",–,–
TCGGCCCA,"9.58 upbm affinity estimate (log intensity, higher = more binding, comparable within an allelic series)","9.62 upbm affinity estimate (log intensity, higher = more binding, comparable within an allelic series)",–,"9.55 upbm affinity estimate (log intensity, higher = more binding, comparable within an allelic series)",–,–
GATACGAC,"9.91 upbm affinity estimate (log intensity, higher = more binding, comparable within an allelic series)","10.3 upbm affinity estimate (log intensity, higher = more binding, comparable within an allelic series)",–,–,–,–
CGCACAGC,"9.44 upbm affinity estimate (log intensity, higher = more binding, comparable within an allelic series)","9.48 upbm affinity estimate (log intensity, higher = more binding, comparable within an allelic series)",–,"9.53 upbm affinity estimate (log intensity, higher = more binding, comparable within an allelic series)",–,–
GTTTATGA,"10.9 upbm affinity estimate (log intensity, higher = more binding, comparable within an allelic series)","12 upbm affinity estimate (log intensity, higher = more binding, comparable within an allelic series)",–,"11.8 upbm affinity estimate (log intensity, higher = more binding, comparable within an allelic series)",–,–
CCGCCCGG,"9.44 upbm affinity estimate (log intensity, higher = more binding, comparable within an allelic series)","9.37 upbm affinity estimate (log intensity, higher = more binding, comparable within an allelic series)",–,"9.62 upbm affinity estimate (log intensity, higher = more binding, comparable within an allelic series)",–,–
GCCACGGA,"9.56 upbm affinity estimate (log intensity, higher = more binding, comparable within an allelic series)","9.61 upbm affinity estimate (log intensity, higher = more binding, comparable within an allelic series)",–,"9.69 upbm affinity estimate (log intensity, higher = more binding, comparable within an allelic series)",–,–
CAGCGGGG,"9.37 upbm affinity estimate (log intensity, higher = more binding, comparable within an allelic series)","9.58 upbm affinity estimate (log intensity, higher = more binding, comparable within an allelic series)",–,"9.58 upbm affinity estimate (log intensity, higher = more binding, comparable within an allelic series)",–,–
CCTGAAGG,"9.53 upbm affinity estimate (log intensity, higher = more binding, comparable within an allelic series)","9.53 upbm affinity estimate (log intensity, higher = more binding, comparable within an allelic series)",–,"9.6 upbm affinity estimate (log intensity, higher = more binding, comparable within an allelic series)",–,–
CATCGGGG,"9.56 upbm affinity estimate (log intensity, higher = more binding, comparable within an allelic series)","9.66 upbm affinity estimate (log intensity, higher = more binding, comparable within an allelic series)",–,"9.72 upbm affinity estimate (log intensity, higher = more binding, comparable within an allelic series)",–,–
CGCCGCCC,"9.48 upbm affinity estimate (log intensity, higher = more binding, comparable within an allelic series)","9.53 upbm affinity estimate (log intensity, higher = more binding, comparable within an allelic series)",–,"9.6 upbm affinity estimate (log intensity, higher = more binding, comparable within an allelic series)",–,–
GCACCGGA,"9.55 upbm affinity estimate (log intensity, higher = more binding, comparable within an allelic series)","9.43 upbm affinity estimate (log intensity, higher = more binding, comparable within an allelic series)",–,"9.61 upbm affinity estimate (log intensity, higher = more binding, comparable within an allelic series)",–,–
GAGGGGCC,"9.41 upbm affinity estimate (log intensity, higher = more binding, comparable within an allelic series)","9.46 upbm affinity estimate (log intensity, higher = more binding, comparable within an allelic series)",–,"9.41 upbm affinity estimate (log intensity, higher = more binding, comparable within an allelic series)",–,–
GCCGGTGA,"9.57 upbm affinity estimate (log intensity, higher = more binding, comparable within an allelic series)","9.7 upbm affinity estimate (log intensity, higher = more binding, comparable within an allelic series)",–,"9.88 upbm affinity estimate (log intensity, higher = more binding, comparable within an allelic series)",–,–
